Experiment [1] is described as follows: S16 Schwann cell viability assay (CellTiter-Glo assay) (AID 624031).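 Note: cellular ATP luminescence as a viability measure; nearly all actives have a fitted effect of over 70% in size.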 In outline: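 This viability control uses native rat S16 Schwann cells grown in DMEM plus 10% FBS. After a 24 h compound treatment at 37 °C, CellTiter-Glo luminescence reports ATP content, scaled against DMSO-treated and cell-free wells.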
(In general: In ATP-based viability assays light output follows the ATP content of the culture.)

Another experiment has as its system CP215. The experiment in a line: qHTS profiling for inhibitors of Plasmodium falciparum proliferation (AID 504749). Note: nearly all actives have a fitted effect of over 60% in size. Note: potency is the fitted concentration of half-maximal effect. The settings on record: P. falciparum in erythrocytes, SYBR Green DNA, 72 h; series mostly up to 12.8 µM. In outline: (§1)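 Parasite proliferation within erythrocytes, 72 h exposure. Endpoint: SYBR Green I fluorescence after overnight lysis at room temperature. Controls: 0.29 uM artemisinin, DMSO.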
On the technique in general: In qHTS, concentration-response curves come from the screen itself.

A further experiment deals with DFO2036. The description is as above. The note with it: P. falciparum in erythrocytes, SYBR Green DNA, 72 h; series mostly up to 12.8 µM. In outline: as §1
A further experiment deals with ICS. The description is as above. The note with it: P. falciparum in erythrocytes, SYBR Green DNA, 72 h; series mostly up to 12.8 µM. The gist of the method: as §1
The next experiment has as its system W2. The experiment is described as above. The settings on record: P. falciparum in erythrocytes, SYBR Green DNA, 72 h; series mostly up to 12.8 µM. In outline:
as §1

A further experiment deals with AA1029. The experiment is described as above. The note with it: P. falciparum in erythrocytes, SYBR Green DNA, 72 h; series mostly up to 12.8 µM. The gist of the method:
as §1

Another experiment deals with ATS189. The description is as above. The settings on record: P. falciparum in erythrocytes, SYBR Green DNA, 72 h; series mostly up to 12.8 µM. In outline:
as §1

In the next experiment the test system is CP191. Described as above. The settings on record: P. falciparum in erythrocytes, SYBR Green DNA, 72 h; series mostly up to 12.8 µM. In outline:
as §1

In another experiment the test system is CP217. The experiment is described as above. The note with it: P. falciparum in erythrocytes, SYBR Green DNA, 72 h; series mostly up to 12.8 µM. The gist of the method:
as §1

For the next experiment, the system named is CP247. The experiment is described as above. The settings on record: P. falciparum in erythrocytes, SYBR Green DNA, 72 h; series mostly up to 12.8 µM. The gist of the method: as §1
For the next experiment, the system named is CP250. The experiment is described as above. The note with it: P. falciparum in erythrocytes, SYBR Green DNA, 72 h; series mostly up to 12.8 µM. The gist of the method: as §1
In the next experiment the test system is CP260. The experiment is described as above. The settings on record: P. falciparum in erythrocytes, SYBR Green DNA, 72 h; series mostly up to 12.8 µM. In outline:
as §1

For a further experiment, the system named is CP265. The experiment is described as above. The settings on record: P. falciparum in erythrocytes, SYBR Green DNA, 72 h; series mostly up to 12.8 µM. In outline: as §1
Another experiment deals with CP335. The description is as above. The settings on record: P. falciparum in erythrocytes, SYBR Green DNA, 72 h; series mostly up to 12.8 µM. The gist of the method:
as §1

The test system of the next experiment is P93_24. The description is as above. The note with it: P. falciparum in erythrocytes, SYBR Green DNA, 72 h; series mostly up to 12.8 µM. In outline:
as §1

The test system of the next experiment is P94_40. The experiment is described as above. The note with it: P. falciparum in erythrocytes, SYBR Green DNA, 72 h; series mostly up to 12.8 µM. The gist of the method:
as §1

A further experiment has as its system TAB113. The description is as above. The note with it: P. falciparum in erythrocytes, SYBR Green DNA, 72 h; series mostly up to 12.8 µM. In outline: as §1
A further experiment relates to CP192. The description is as above. The note with it: P. falciparum in erythrocytes, SYBR Green DNA, 72 h; series mostly up to 12.8 µM. In outline:
as §1

The next experiment relates to DIV17. The description is as above. The note with it: P. falciparum in erythrocytes, SYBR Green DNA, 72 h; series mostly up to 12.8 µM. The gist of the method: as §1
The test system of a further experiment is Dd2. The description is as above. The settings on record: P. falciparum in erythrocytes, SYBR Green DNA, 72 h; series mostly up to 12.8 µM. The gist of the method: as §1

Results filed as inconclusive are left out. Active and inactive are the calls of the source. Calls come from the whole dose curve; as a rule, active = well fitted curve in the direction sought with a large enough effect; inconclusive = small, poorly fitted or top-dose-only effect, or another doubt; inactive = no such curve, though single readings can be large; an effect the other way counts as inactive or inconclusive.

With `Cc1cccc(CN2CCN([C@@H](c3ccccc3)c3ccc(Cl)cc3)CC2)c1`, the outcome in experiment [1] was inactive. For the same molecule, the Potency entry in the experiment on CP215 and in the experiment with DFO2036 was “inactive” throughout. For the same molecule, the Potency was 2820 nM (active) in the experiment with ICS and 3220 nM (active) with W2.

Take `CCN(CC)CCOC(=O)[C@@H](Cc1cccc2ccccc12)C[C@@H]1CCCO1`: the outcome in [1] was inactive. The Potency entry in the experiment on AA1029, with ATS189, in the experiment on CP191, with CP215, in the experiment on CP217 and in the experiment on CP247 was “inactive” throughout. For the same molecule, the Potency result in the experiment on CP250, in the experiment on CP260, in the experiment with CP265, in the experiment on CP335, with DFO2036 and in the experiment on ICS was “inactive” throughout. Besides, the Potency entry in the experiment with P93_24, in the experiment on P94_40 and in the experiment on TAB113 was “inactive” throughout. Further, the Potency in the experiment with W2 is 2280 nM (active).

Consider `CN1CCC[C@@H](CC2c3ccccc3Sc3ccccc32)C1`, for which the Potency result with ATS189, in the experiment with CP191, with CP192, with CP217, in the experiment on CP247 and in the experiment on CP250 was “inactive” in each case. The Potency result with CP335 and with TAB113 was “inactive” in each case. The Potency in the experiment on W2 was 1440 nM (active).

Turning to `NC[C@@H]1O[C@H](O[C@H]2[C@H](O)[C@H](O[C@@H]3O[C@H](CO)[C@@H](O)[C@H](N)[C@@H]3O)[C@@H](N)C[C@H]2N)[C@@H](O)[C@H](O)[C@@H]1O`, in [1], the molecule was called inactive. For the same molecule, the Potency result in the experiment with AA1029, with ATS189, in the experiment on CP191, in the experiment on CP192, in the experiment with CP215 and in the experiment with CP217 was “inactive” in each case. The Potency result with CP247, in the experiment with CP250, with CP260, in the experiment on CP265, in the experiment with CP335 and with DFO2036 was “inactive” throughout. Besides, the Potency entry in the experiment on DIV17, with Dd2, in the experiment on ICS, in the experiment on P93_24, in the experiment with P94_40 and in the experiment with TAB113 was “inactive” each time. In addition, the Potency result with W2 is “inactive”.

In the case of `C[C@@H](CNC1CCCCC1)OC(=O)c1ccccc1`, in [1], the call was inactive. The Potency is 3160 nM (active) with ATS189; 4550 nM (active) in the experiment on DIV17; 4470 nM (active) in the experiment on Dd2; 1780 nM (active) in the experiment with ICS; 3160 nM (active) in the experiment with P93_24; 3550 nM (active) with P94_40. Also, the Potency in the experiment with W2 is 2280 nM (active). In addition, the Potency result with CP192 is “inactive”.

For `CN1CCO[C@H](c2ccccc2)c2ccccc2C1`, the molecule was classed as inactive in experiment [1]. In addition, the Potency result with CP191, with CP192, in the experiment on CP215, in the experiment with CP217, with CP250 and in the experiment on CP260 was “inactive” each time. Moreover, in the experiment with ICS, the Potency result was “inactive”. Besides, the Potency with W2 was 2030 nM (active).

Consider `CC(C)(C)NC[C@H](O)COc1cccc2c1C[C@@H](O)[C@@H](O)C2`, for which the outcome in experiment [1] was inactive. Further, the Potency entry in the experiment with AA1029, with ATS189, with CP191, with CP192, with CP215 and in the experiment with CP217 was “inactive” throughout. For the same molecule, the Potency result in the experiment on CP247, in the experiment with CP250, with CP260, in the experiment with CP265, in the experiment on CP335 and in the experiment with DFO2036 was “inactive” each time. The Potency result with DIV17, in the experiment with Dd2, in the experiment with ICS, with P93_24, in the experiment on P94_40 and with TAB113 was “inactive” each time. Further, the Potency result in the experiment on W2 is “inactive”.

With `CCc1c(C)[nH]c2c1C(=O)[C@H](CN1CCOCC1)CC2`, the call in experiment [1] was inactive. The Potency result with AA1029, in the experiment on ATS189, in the experiment with CP191, with CP192, in the experiment with CP215 and with CP217 was “inactive” in each case. Moreover, the Potency result in the experiment on CP247, in the experiment with CP250, in the experiment with CP260, in the experiment on CP265, in the experiment on CP335 and with DFO2036 was “inactive” each time. In addition, the Potency result in the experiment on DIV17, in the experiment with Dd2, in the experiment on ICS, in the experiment on P93_24, with P94_40 and in the experiment with TAB113 was “inactive” throughout. In the experiment with W2, the Potency result is “inactive”.

The values above are taken from PubChem BioAssay (NCATS).
